A selection: hits, their analogues and other compounds. The true share with any hit is near 1.9%.
FPRL1 binder = binds the human formylpeptide receptor-like-1 FPRL1; inhibition, % (no concentration beside the values); 0.3% of 24,000 active; P25090; FPRL1-expressing cells, fluorescent ligand binding inhibition, flow cytometry
Target sequence (P25090 whole entry, looked up): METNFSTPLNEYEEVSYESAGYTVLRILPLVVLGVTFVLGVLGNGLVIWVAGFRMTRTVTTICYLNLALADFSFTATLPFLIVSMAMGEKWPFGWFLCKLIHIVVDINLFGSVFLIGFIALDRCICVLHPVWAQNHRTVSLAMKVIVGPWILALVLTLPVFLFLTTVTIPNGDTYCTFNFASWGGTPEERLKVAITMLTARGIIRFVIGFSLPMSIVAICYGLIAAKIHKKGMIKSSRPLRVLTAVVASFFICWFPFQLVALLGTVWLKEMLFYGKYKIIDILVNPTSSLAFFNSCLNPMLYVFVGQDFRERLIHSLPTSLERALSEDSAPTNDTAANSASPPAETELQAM
26S disassembly = blocks ATP-dependent breakdown of the yeast 26S proteasome. anti-FLAG beads, GFP-proteasome disassembly, flow cytometry. inhibition of disassembly, % (test concentration not listed). 0.2% of 24,000 active. AID 751;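 active = inhibition of disassembly above about 33%, limit read from the data; inconclusive = likely self-fluorescent, control bead median signal at least 40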;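 also: higher percent means more bead fluorescence retained so stronger block of disassembly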
Autofluor Jurkat = autofluorescence counter-screen for VLA-4 integrin assays | Jurkat cells, compound autofluorescence, flow cytometry; stronger effect = higher value; 1 = vehicle-only cell background | fluorescence ratio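 (tested at 10 µM compound in the well)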 | AID 576 | 0.61% of 24,000 active;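 active = fluorescence ratio above 2.44, which is 1 plus 3 SD of all ratios; inconclusive = signal too bright to measure linearly, ratio around 10 or more; inactive = fluorescence ratio below 2.44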;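 also: green fluorescence of cells measured with 488 nm excitation and 530 nm emission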
VLA-4 agonist = allosterically activates the human VLA-4 integrin | P13612 | activation, % at 10 µM (by protocol) | Jurkat cells, LDV-FITC binding, flow cytometry | 24,000 tested, under 10 active;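 active = fluorescent ligand binding to cells raised by more than 40% of the manganese-induced maximum; inconclusive = compound's own fluorescence above 85% of the ligand control signal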
FPR binder = binds the human formylpeptide receptor FPR | P21462 | FPR-expressing cells, fluorescent ligand binding, flow cytometry | inhibition, % (test concentration not listed) | 0.74% of 24,000 active | AID 440
VLA-4 antagonist = inhibition of LDV-FITC ligand binding to human VLA-4 integrin; 0.2% of 24,000 active; Jurkat cells, LDV-FITC binding with Mn2+, flow cytometry; 100% = Mn2+-driven binding gain fully reversed; AID 529; P13612; inhibition, % at 10 µM (by protocol);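 active = inhibition above 50%; inconclusive = compound itself fluorescent, judged against control cell fluorescence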
Large screens that a line does not name were inactive. Rule as the data show it, unless noted: active = inhibition above about 30%; inconclusive = no clear call, values can overlap the other calls; inactive = below that.

CCN1CCCC1CNC(=O)c1nn(-c2ccc(C)cc2)c(=O)c2c1c1ccccc1n2C (stereo not given)	none
Cc1ccc(S(=O)(=O)NCCN=C(CN2CCCC2)NS(=O)(=O)c2ccc(C)cc2)cc1	none
COc1nc(N2CCCC2)nc(-n2cc(-c3ccccc3)nn2)n1	none
COC(=O)c1[nH]c(C)c(/C(O)=C2\C(=O)C(=O)N(CCN3CCOCC3)C2c2ccccc2OC)c1C (stereo not given)	none (no result: 26S disassembly, Autofluor Jurkat, VLA-4 agonist, VLA-4 antagonist)
CC(=O)C1=C(C)N=c2s/c(=C/c3ccc4c(c3)OCO4)c(=O)n2C1c1ccc(N(C)C)cc1 (stereo not given)	Autofluor Jurkat 8.5, VLA-4 agonist inconclusive, FPR binder inconclusive, VLA-4 antagonist inconclusive
O=C(NC1CCCC1)c1sc(=S)n2c1[nH]c(=O)c1ccccc12	VLA-4 agonist inconclusive, FPR binder 95, VLA-4 antagonist inconclusive
Cc1noc(C)c1S(=O)(=O)Nc1ccc(C(=O)NCCc2ccccc2)cc1	VLA-4 antagonist 55
CCOC(=O)Cn1c(=O)oc2cc(S(=O)(=O)Nc3c(C)cc(C)cc3C)ccc21	Autofluor Jurkat 6, VLA-4 agonist inconclusive, VLA-4 antagonist inconclusive
C=CCN(C(=O)CNS(=O)(=O)c1ccccc1)C(C(=O)NCCOC)c1ccncc1 (stereo not given)	none
COc1cc(-n2nc(C)c3c2OC(N)=C(C#N)C3c2ccccc2)c(Cl)c(Br)c1O (stereo not given)	Autofluor Jurkat 3, VLA-4 agonist inconclusive, FPR binder 36, VLA-4 antagonist inconclusive
Cc1cccc(NC(=O)c2cnc3sccn3c2=O)n1	none
O=C(C1=C(O)C(=O)N(c2ncccn2)C1c1ccc(Cl)cc1)c1ccco1 (stereo not given)	none (no result: 26S disassembly, Autofluor Jurkat, VLA-4 agonist, VLA-4 antagonist)
FC(F)(F)c1ccc(N2CCOCC2)c(Nc2nc3ccccc3n3cnnc23)c1	Autofluor Jurkat 2.7, VLA-4 agonist inconclusive, VLA-4 antagonist inconclusive
COc1ccc(Cl)cc1-n1c(=S)sc2c(=O)[nH]c(SCC(=O)NCC3CCCO3)nc21 (stereo not given)	FPR binder 44
CCOC(=O)Cn1c(=O)oc2cc(S(=O)(=O)N3CCCC(C(=O)OCC)C3)ccc21 (stereo not given)	Autofluor Jurkat 3.1, VLA-4 agonist inconclusive, VLA-4 antagonist inconclusive
S=C(NCC1CCCO1)n1nnc2ccccc21 (stereo not given)	none
Cc1nc(NCc2ccccn2)c2ccccc2n1	Autofluor Jurkat 2.8, VLA-4 agonist inconclusive, VLA-4 antagonist inconclusive
CC(=O)C1=C(O)C(=O)N(Cc2ccco2)C1c1ccc(F)cc1 (stereo not given)	none
CCCCCNC(CC(=O)Nc1ccc(OC)cc1)C(=O)O (stereo not given)	none
COc1ccccc1CNC(=O)c1ccc(NS(=O)(=O)c2c(C)noc2C)cc1	none
C=CCn1c(SCCCC)nc(O)cc1=O	FPR binder 56
CCCCn1c(NC(=O)CC)c(C#N)c2nc3ccccc3nc21	Autofluor Jurkat 3.1, VLA-4 agonist inconclusive, FPR binder 48, VLA-4 antagonist inconclusive
COc1ccc(OC)c(C2/C(=C(/O)c3ccccc3)C(=O)C(=O)N2Cc2ccco2)c1 (stereo not given)	FPR binder 92 (no result: 26S disassembly, Autofluor Jurkat, VLA-4 agonist, VLA-4 antagonist)
Cc1[nH]n2c(=O)cc(C(C)C)nc2c1-c1ccccc1	none (no result: 26S disassembly, Autofluor Jurkat, VLA-4 agonist, VLA-4 antagonist)
CCOC(=O)N1CCN(Cc2nc3c(c(=O)[nH]c(=O)n3C)n2Cc2ccccc2C)CC1	none
CCOc1ccccc1C1C(C#N)=C(N)Nc2onc(-c3ccccc3)c21 (stereo not given)	VLA-4 antagonist 51
O=C(c1ccc(Cl)cc1)N(Cc1cccs1)C1CCS(=O)(=O)C1 (stereo not given)	FPRL1 binder 46
O=C(O)Cc1cc(I)c(Oc2ccc(O)c(I)c2)c(I)c1	none
CN1CCN(Cc2nc3c(c(=O)n(C)c(=O)n3C)n2Cc2ccccc2Cl)CC1	none
Cc1ccc(N2CCn3c2nc2c3c(=O)n(CCc3ccccc3)c(=O)n2C)cc1	none
CCc1ccc(CNC(=O)CN2C(=O)COc3ccccc32)cc1	VLA-4 antagonist 52
